# Measured values taken from PubChem BioAssay.
# Activity calls are given as the source filed them. Unless noted, no stated cut-off is given here; in the data, active means inhibition above about 80%; inactive means the rest.
# Experiments:
# [1] = viability loss with induced miR-34 in A549 – imaging, A549 dox-inducible miR-34, nuclei and caspase counts, primary screen (AID 1347080;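 active means compounds whose cell count with miR-34 switched on is under 0.7 times the count with it off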); conditions: A549 miR-34 inducible, Hoechst nuclei count, 48 h
# [2] = MELAS cybrid and Rieske KO viability enhancers – cell-based, MELAS cybrids, Rieske KO mouse fibroblasts, CellTiter-Glo, primary screen (AID 1508586;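 active means mean z-score across replicates of 1.96 or higher in either the MELAS or the Rieske mutant cell line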;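 further: z relative to plate mean and SD of compound and empty wells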); conditions: low glucose
# [3] = growth inhibition, single agent or in combination, cell-based, chromothripsis tumors, cisplatin or BGB combos (AID 1671449); conditions: LFS_MB_P medulloblastoma cells;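 further: cells exposed for 96 hours; 0% = vehicle DMSO and 100% = killing by high DMSO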
# [4] = growth inhibition, single agent and combos, cell-based, chromothripsis tumors, cisplatin or BGB combos (AID 1671450); conditions: HDN33 neuroblastoma cells, stronger effect = higher value;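 further: cells exposed to compound for four days; 0% = vehicle DMSO and 100% = cell killing by high DMSO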
# [5] = growth inhibition, single agents and combos, ICB984, cell-based, cisplatin or BGB combos, synergistic combos for chromothripsis tumors (AID 1671451; call rule not given here;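 further: cells exposed for 96 hours before readout; 0% = vehicle DMSO and 100% = killing by high DMSO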); conditions: ICB984 medulloblastoma cells, drug combinations, stronger effect = higher value
# [6] = growth inhibition, single agents and combos, LFS_MB_1R, cell-based, cisplatin or BGB combos, synergistic combos for chromothripsis tumors (AID 1671452); conditions: LFS_MB_1R medulloblastoma cells, stronger effect = higher value;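 further: cells exposed for 96 hours before readout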
# [7] = growth inhibition, single agents and combos, HTB85, cell-based, BGB or cisplatin IC20 combos, synergistic combos for chromothripsis tumors (AID 1671453); conditions: HTB85 osteosarcoma cells, drug combinations, stronger effect = higher value;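 further: cells exposed for 96 hours before readout; 0% = vehicle DMSO and 100% = high DMSO killing control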
# [8] = growth inhibition, single agents and combos, CRL2098, cell-based, BGB or cisplatin IC20 combos, synergistic combos for chromothripsis tumors (AID 1671454); conditions: CRL2098 osteosarcoma cells, drug combinations, stronger effect = higher value;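 further: cells exposed for 96 h before readout; 0% = vehicle DMSO and 100% = killing by high DMSO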
# [9] = growth inhibition, single agents and combos, HD-MB03, cell-based, BGB or cisplatin IC20 combos, synergistic combos for chromothripsis tumors (AID 1671455; in the data active means inhibition above about 83%;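 further: 0% = vehicle DMSO and 100% = high DMSO as cytotoxic control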); conditions: HD-MB03 medulloblastoma cells, stronger effect = higher value
# [10] = growth inhibition, single agents and combos, UWB1.289, cell-based, BGB or cisplatin combos, synergistic combos for chromothripsis tumors (AID 1671456); conditions: UWB1.289 ovarian carcinoma cells, stronger effect = higher value;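 further: cells exposed to compound for four days; 0% = vehicle DMSO and 100% = killing by high DMSO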
# [11] = growth inhibition, single agents and combos, LFS_MB_2R, cell-based, cisplatin combos, synergistic combos for chromothripsis tumors (AID 1671457); conditions: LFS_MB_2R medulloblastoma cells, stronger effect = higher value;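 further: cells exposed to compound for four days before readout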
# [12] = growth inhibition, MDA-MB-436, cell-based, BGB or cisplatin combos, synergistic combos for chromothripsis tumors (AID 1671458; call rule not given here;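 further: cells exposed for 96 hours; 0% = vehicle DMSO and 100% = killing by high DMSO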); conditions: MDA-MB-436 breast carcinoma growth inhibition, drug combinations, stronger effect = higher value
# [13] = UWB1.289_BRCA1 ovarian cancer growth, cell-based, BGB or cisplatin combinations (AID 1671459); conditions: UWB1.289 BRCA1 ovarian carcinoma, drug combinations, stronger effect = higher value
# [14] = drug combination toxicity in non-malignant astrocytes – cell-based, BGB or cisplatin IC20 combos, cytotoxicity control for chromothriptic childhood tumor combination screen (AID 1671460); conditions: Human astrocytes, viability inhibition, drug combinations, at 0.5 µM, stronger effect = higher value;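 further: cells exposed to compounds for 96 hours before viability readout; 0% = vehicle and 100% = killing control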
# [15] = BT084 cell growth, single and combined drugs, ICGC_MB145, cisplatin and BGB IC40 combos (AID 1671461); conditions: BT084 medulloblastoma cells, drug combinations, stronger effect = higher value;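 further: cells exposed to drugs for 96 hours; 0% = vehicle DMSO and 100% = high DMSO full killing control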
# [16] = RCMB18 cell growth, single agent and combined, cisplatin and BGB IC40 combos (AID 1671462); conditions: RCMB18 medulloblastoma cells, stronger effect = higher value;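 further: cells exposed to compound for four days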
# [17] = CRL1545 cell growth, single agent and combined, cisplatin and BGB IC20 combos (AID 1671464); conditions: CRL1545 osteosarcoma cells, stronger effect = higher value;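 further: cells exposed to compound for 96 hours before readout; 0% = vehicle DMSO and 100% = high DMSO killing control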
# [18] = stronger effect = lower value, cell number ratio, induced over uninduced
# [19] = measured here: relative caspase fold change +Dox/-Dox
# [20] = measured here: total cells with miR-34 induction, stronger effect = lower value
# [21] = measured here: total cells without miR-34 induction
# [22] = MELAS cybrid survival, CellTiter-Glo 48 h, stronger effect = higher value
# [23] = Rieske KO mouse fibroblast survival, CellTiter-Glo 72 h
# [24] = at 0.5 µM, stronger effect = higher value
# [25] = measured here: combination with BGB IC20, at 0.005 µM
# [26] = measured here: combination with BGB IC40, at 0.005 µM
# [27] = measured here: combination with BGB IC40, at 0.05 µM
# [28] = measured here: combination with cisplatin, at 0.5 µM, stronger effect = higher value
# [29] = measured here: combination with cisplatin, at 5 µM, stronger effect = higher value
# [30] = measured here: with BGB IC20 combination, at 0.5 µM
# [31] = measured here: with cisplatin IC20 combination, at 0.5 µM
# [32] = measured here: 5 uM single agent, at 5 µM
# [33] = measured here: combination with cisplatin, at 0.5 µM
# [34] = measured here: combination with cisplatin, at 5 µM
# [35] = measured here: with BGB IC20, at 0.5 µM
# [36] = measured here: with BGB IC20, at 5 µM
# [37] = measured here: with cisplatin IC20, at 0.5 µM
# [38] = measured here: with cisplatin IC20, at 5 µM
# [39] = measured here: combination with BGB at IC20, at 0.5 µM
# [40] = measured here: combination with cisplatin at IC20, at 0.5 µM
# [41] = measured here: combo with BGB at IC20, at 0.5 µM
# [42] = measured here: combo with cisplatin at IC20, at 0.5 µM
# [43] = measured here: inhibition with BGB combination, at 0.05 µM
# [44] = measured here: inhibition with cisplatin combination, at 0.05 µM
# [45] = measured here: BGB combination, at 0.5 µM
# [46] = measured here: BGB combination, at 5 µM
# [47] = measured here: cisplatin combination, at 0.5 µM
# [48] = measured here: cisplatin combination, at 5 µM
# [49] = BGB combination, concentration series, at 5 µM
# [50] = cisplatin combination, concentration series, at 5 µM
# [51] = measured here: combo with BGB IC20
# [52] = measured here: combo with cisplatin IC20
# [53] = cisplatin combination, at 0.5 µM
# [54] = measured here: BGB IC40 combination 0.05 uM, at 0.05 µM
# [55] = measured here: BGB IC40 combination, at 0.05 µM
structure (smiles),measurement,setting,value
NC(=S)NN=Cc1ncccc1N,fold change,[1]; [18],1.15 (inactive)
same,fold change,[1]; [19],0.619
same,cell count,[1]; [20],1840
same,cell count,[1]; [21],1600
same,z-score,[2]; [22],1.28
same,z-score,[2]; [23],3.3
same,inhibition,[3]; [24],-16.7% (inactive)
same,inhibition,[3]; [25],-2.55%
same,inhibition,[3]; [26],-23%
same,inhibition,[3]; [27],-3.08%
same,inhibition,[3]; [28],-29.8%
same,inhibition,[3]; [29],-31.8%
same,inhibition,"[4]; BGB combo, at 5 µM",85%
same,inhibition,[4]; at 0.5 µM,11.9% (inactive)
same,inhibition,"[4]; cisplatin combo, at 5 µM",80.1%
same,inhibition,[4]; [30],3.11%
same,inhibition,[4]; [31],14.3%
same,inhibition,"[4]; single agent, at 5 µM",84.5%
same,inhibition,"[5]; BGB IC20 combo, at 0.005 µM",-9.24%
same,inhibition,"[5]; BGB IC40 combo, at 0.005 µM",-38.2%
same,inhibition,"[5]; BGB IC40 combo, at 0.05 µM",-31.3%
same,inhibition,[5]; at 0.5 µM,-16.4% (inactive)
same,inhibition,"[5]; cisplatin combo, at 0.05 µM",-36.5%
same,inhibition,"[5]; cisplatin combo, at 0.5 µM",-17.6%
same,inhibition,"[5]; cisplatin combo, at 5 µM",-14.8%
same,inhibition,[5]; [32],-38.9%
same,inhibition,[6]; at 0.5 µM,-7% (inactive)
same,inhibition,[6]; [27],-3.08%
same,inhibition,[6]; [33],22.7%
same,inhibition,[6]; [34],-19.1%
same,inhibition,[7]; at 0.5 µM,-8.27% (inactive)
same,inhibition,[7]; [35],-17.3%
same,inhibition,[7]; [36],67.1%
same,inhibition,[7]; [37],-3.68%
same,inhibition,[7]; [38],77.8%
same,inhibition,"[7]; single agent, at 5 µM",84.1%
same,inhibition,[8]; at 0.5 µM,-55.6% (inactive)
same,inhibition,[8]; [39],-6.91%
same,inhibition,[8]; [40],-62.8%
same,inhibition,[9]; at 0.5 µM,-11.3% (inactive)
same,inhibition,[9]; [41],-13%
same,inhibition,[9]; [42],-15.8%
same,inhibition,[10]; at 0.5 µM,-4.48% (inactive)
same,inhibition,[10]; [43],-19.9%
same,inhibition,[10]; [44],-12.6%
same,inhibition,[11]; at 0.5 µM,-23.1% (inactive)
same,inhibition,[11]; [33],-11.4%
same,inhibition,[11]; [34],-13.5%
same,inhibition,[12]; at 0.5 µM,-24% (inactive)
same,inhibition,[12]; [45],-21.8%
same,inhibition,[12]; [46],39.5%
same,inhibition,[12]; [47],-34.4%
same,inhibition,[12]; [48],62.7%
same,inhibition,[13]; [49],56.4%
same,inhibition,[13]; at 0.5 µM,0.83% (inactive)
same,inhibition,[13]; [50],62.5%
same,inhibition,[14],13.8% (inactive)
same,inhibition,[14]; [51],17.9%
same,inhibition,[14]; [52],11.3%
same,inhibition,[15]; at 0.5 µM,-38.9% (inactive)
same,inhibition,[15]; [53],-29.3%
same,inhibition,"[15]; cisplatin combination, at 5 µM",-3.12%
same,inhibition,[15]; [54],-31.2%
same,inhibition,"[15]; single agent, at 5 µM",-27%
same,inhibition,[16]; at 0.5 µM,-9.8% (inactive)
same,inhibition,"[16]; cisplatin combo, at 5 µM",15.6%
same,inhibition,[16]; [55],-6.51%
same,inhibition,[16]; [33],3.15%
same,inhibition,"[16]; single agent, at 5 µM",-34.2%
same,inhibition,[17]; at 0.5 µM,10.3% (inactive)
same,inhibition,[17]; [30],-9.01%
same,inhibition,[17]; [31],19.9%
same,inhibition,"[17]; single agent, at 0.05 µM",29.3%
same,inhibition,"[17]; single agent, at 5 µM",63.9%
CC(C)(C#N)c1ccc(N2C(=O)OCc3cnc4ccc(-c5cnc6ccccc6c5)cc4c32)cc1,fold change,[1]; [18],0.956 (inactive)
same,fold change,[1]; [19],0.673
same,cell count,[1]; [20],2510
same,cell count,[1]; [21],2620
same,z-score,[2]; [22],3.99 (active)
same,z-score,[2]; [23],2.98
same,inhibition,[3]; [24],-21.4% (inactive)
same,inhibition,[3]; [25],-11.2%
same,inhibition,[3]; [26],-17%
same,inhibition,[3]; [27],-37.9%
same,inhibition,[3]; [28],-37.5%
same,inhibition,[3]; [29],-27.3%
same,inhibition,"[4]; BGB combo, at 5 µM",20.7%
same,inhibition,[4]; at 0.5 µM,3.13% (inactive)
same,inhibition,"[4]; cisplatin combo, at 5 µM",12.1%
same,inhibition,[4]; [30],34.2%
same,inhibition,[4]; [31],-10.9%
same,inhibition,"[4]; single agent, at 5 µM",52.2%
same,inhibition,"[5]; BGB IC20 combo, at 0.005 µM",-18.4%
same,inhibition,"[5]; BGB IC40 combo, at 0.005 µM",-8.9%
same,inhibition,"[5]; BGB IC40 combo, at 0.05 µM",30.5%
same,inhibition,[5]; at 0.5 µM,-29.7% (inactive)
same,inhibition,"[5]; cisplatin combo, at 0.05 µM",28.5%
same,inhibition,"[5]; cisplatin combo, at 0.5 µM",-15.5%
same,inhibition,"[5]; cisplatin combo, at 5 µM",-36.2%
same,inhibition,[5]; [32],-21.9%
same,inhibition,[6]; at 0.5 µM,-13.4% (inactive)
same,inhibition,[6]; [27],-7.9%
same,inhibition,[6]; [33],-39.8%
same,inhibition,[6]; [34],24%
same,inhibition,[7]; at 0.5 µM,3.37% (inactive)
same,inhibition,[7]; [35],2.55%
same,inhibition,[7]; [36],14.5%
same,inhibition,[7]; [37],-23.6%
same,inhibition,[7]; [38],28.2%
same,inhibition,"[7]; single agent, at 5 µM",-10.2%
same,inhibition,[8]; at 0.5 µM,-42.5% (inactive)
same,inhibition,[8]; [39],-42.2%
same,inhibition,[8]; [40],-56.5%
same,inhibition,[9]; at 0.5 µM,-11.6% (inactive)
same,inhibition,[9]; [41],-14.5%
same,inhibition,[9]; [42],-8.16%
same,inhibition,[10]; at 0.5 µM,5.6% (inactive)
same,inhibition,[10]; [43],-17%
same,inhibition,[10]; [44],-6.61%
same,inhibition,[11]; at 0.5 µM,-11.6% (inactive)
same,inhibition,[11]; [33],-16.8%
same,inhibition,[11]; [34],-39.1%
same,inhibition,[12]; at 0.5 µM,-25% (inactive)
same,inhibition,[12]; [45],-28.5%
same,inhibition,[12]; [46],-0.266%
same,inhibition,[12]; [47],-29.7%
same,inhibition,[12]; [48],-3.36%
same,inhibition,[13]; [49],53.9%
same,inhibition,[13]; at 0.5 µM,6.07% (inactive)
same,inhibition,[13]; [50],99.8%
same,inhibition,[14],-4.16% (inactive)
same,inhibition,[14]; [51],-12.4%
same,inhibition,[14]; [52],-5.44%
same,inhibition,[15]; at 0.5 µM,-28.9% (inactive)
same,inhibition,[15]; [53],-2.27%
same,inhibition,"[15]; cisplatin combination, at 5 µM",60.4%
same,inhibition,[15]; [54],-35.6%
same,inhibition,"[15]; single agent, at 5 µM",4.04%
same,inhibition,[16]; at 0.5 µM,-2.14% (inactive)
same,inhibition,"[16]; cisplatin combo, at 5 µM",20.5%
same,inhibition,[16]; [55],-35.7%
same,inhibition,[16]; [33],7.95%
same,inhibition,"[16]; single agent, at 5 µM",19.4%
same,inhibition,[17]; at 0.5 µM,0.16% (inactive)
same,inhibition,[17]; [30],-15%
same,inhibition,[17]; [31],5.66%
same,inhibition,"[17]; single agent, at 0.05 µM",-4.01%
same,inhibition,"[17]; single agent, at 5 µM",26.5%
